Sampled rows, rich in hits. Any-hit rate of the full collection: about 6%.
Tau fil binding – binds recombinant human tau filaments; P10636; recombinant tau filaments, thioflavin S fluorescence, 15 h; filaments grown with octadecylsulfate alongside compound; Potency, µM (titrated, usually from 57.1 µM), for inactives: top-dose activity change, negative = inhibition; 2% of 71,000 active; AID 596;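 note: actives lower thioflavin S fluorescence by blocking filaments or displacing dye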
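Recombinant tau protein (human, 1 uM final) plus 30 uM ODS in HEPES pH 7.4 with NaCl, DTT and thioflavine S. Compound present from the start; fluorescence at 510 nm after 15 h, 37 C.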
ERK AVP block – inhibitors of vasopressin-stimulated ERK signaling pathway. AID 995. HEK293-V1b, vasopressin-stimulated pERK AlphaScreen. Potency, µM (series often up to 57.5 µM), for inactives: at the highest dose activity, negative = inhibition, actives largely listed as inhibitors. 0.99% of 72,000 active; note: nearly all actives have a fitted effect of over 55% in size
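qHTS, compounds titrated on V1b-expressing HEK293 cells. Preincubation 30 min at 37C, vasopressin 25 nM for 5 min, lysis 10 min, bead incubation 5 hr at room temperature.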
Pol III holo inh – blocks replication by bacterial DNA polymerase III holoenzyme | 0.25% of 71,000 active | reconstituted DNA polymerase III holoenzyme replication, biochemical | AID 603 | Potency, µM (titrated, usually from 57.1 µM), without a hit: top-dose activity change, negative = inhibition
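Reconstituted *E. coli* holoenzyme (0.35 nM Pol III, 1 nM beta, 154 nM SSB, 2 nM primase) was preincubated with compound for 15 min at RT. Synthesis on 1.4 nM ssM13Gori ran 35 min, then was stopped with PicoGreen/EDTA and read as dsDNA fluorescence.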
Luciferase inh – inhibitors of firefly luciferase. Potency, µM (series often up to 57.1 µM), for the others: at the highest dose activity change, negative = inhibition, usual class: inhibitors. AID 411. purified firefly luciferase, luminescence, 8 min. 2.2% of 72,000 active; note: nearly all actives have a fitted effect of over 40% in size
Target sequence (P08659 whole entry, looked up): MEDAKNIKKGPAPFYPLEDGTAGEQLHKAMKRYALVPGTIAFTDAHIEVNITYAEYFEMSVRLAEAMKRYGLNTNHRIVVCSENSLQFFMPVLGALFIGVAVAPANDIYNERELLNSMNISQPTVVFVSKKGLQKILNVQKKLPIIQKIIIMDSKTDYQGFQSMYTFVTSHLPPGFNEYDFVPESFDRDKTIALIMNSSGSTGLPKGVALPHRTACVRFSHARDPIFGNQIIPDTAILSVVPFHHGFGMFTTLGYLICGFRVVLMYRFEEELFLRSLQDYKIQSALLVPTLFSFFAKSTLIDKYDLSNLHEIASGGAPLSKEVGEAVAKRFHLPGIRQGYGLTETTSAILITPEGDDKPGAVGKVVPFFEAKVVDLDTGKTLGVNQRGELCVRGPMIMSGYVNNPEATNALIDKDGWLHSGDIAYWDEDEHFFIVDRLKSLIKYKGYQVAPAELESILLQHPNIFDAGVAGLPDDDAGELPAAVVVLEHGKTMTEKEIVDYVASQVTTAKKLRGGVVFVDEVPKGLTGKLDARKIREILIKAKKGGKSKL
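Compounds were tested as concentration series (qHTS) against purified P. pyralis luciferase with luciferin and 10 uM ATP in 50 mM imidazole pH 7.2, 50 mM KCl, 7 mM MgCl2, 0.01% Tween 20, 0.05% BSA. Luminescence was read after 8 min at ambient temperature.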
PK Bst – modulators of Bacillus stearothermophilus pyruvate kinase | purified pyruvate kinase, luminescence ATP production; ribose 5-phosphate activator present at AC10 | Potency, µM | 1.2% of 51,000 active | AID 361; in the data active = potency below about 11 µM; inconclusive = mostly about 12 µM to 25 µM;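 the screen sought inhibitors and activators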;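 note: scaled between full activation by ribose 5 phosphate and full inhibition by luteolin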
15-hLO inh – blocks human 15-lipoxygenase activity; P16050; purified 15hLO-1, xylenol orange hydroperoxide absorbance; Potency, µM (highest dose often 57.1 µM), inactives show at the top dose activity change, negative = inhibition, usual class: inhibitors; 1.4% of 74,000 active; note: nearly all actives have a fitted effect of over 55% in size
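40 nM 15hLO-1 + cpd, 15 min RT; start w/ 50 uM AA (final), 6 min RT; stop/detect w/ 200 uM XO + 300 uM Fe(II) in 50 mM H2SO4, 30 min; A573/A405. Buffer 25 mM Hepes pH 7.5, 0.01% Triton X-100. No-enzyme wells as negative control.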
Active calls of the source: *; i = inactive; ? = inconclusive; / = no result shown; ! = not confirmed by another sample; [ ] = dose if it differs, or a comment. Unless noted, calls come from the whole dose curve; as a rule, active = well fitted curve in the direction sought with a large enough effect; inconclusive = small, poorly fitted or top-dose-only effect, or another doubt; inactive = no such curve, though single readings can be large; an effect the other way counts as inactive or inconclusive. Unless noted, % is set by controls: 0 for no effect and ±100 for the full control effect; potency is the fitted concentration of half-maximal effect.

SMILES	Tau fil binding	ERK AVP block	Pol III holo inh	Luciferase inh	PK Bst	15-hLO inh
O=C(COC(=O)c1ccccc1NC(=O)c1ccco1)Nc1ccc2c(c1)OCO2	77.8%	?	-4.7%	-7.7%	>57	-4.0%
O=C1[C@H]2[C@H]3[C@H](O)[C@H](O)C/C(=N/OCc4ccccc4)[C@H]3CC[C@@H]2C(=O)N1C1CCCCC1	/	22.9%[11.5 µM]	/	-0.7%[11.4 µM]	/	-0.8%[11.4 µM]
N[C@@H](C(=O)O)[C@@H]1C[C@H]1C(=O)O	7.6%	/	0.7%	1.9%	/	/
CC1CCCCN1c1nc(-c2ccncc2)nc2ccccc12 (configuration not stated)	20.1%	31.6µM*	-0.6%	0.8%	>11.4	?
O=C(CN1C(=O)c2cccc3cccc1c23)Nc1ccc2c(c1)OCO2	93.7%	1.7%	-3.2%	0.9%	1.9*	-20.5%
N#CC1=C(N)SC(N)=C(C#N)C1CCC1CCCCC1	95.2%	-2.0%	7.1%	-0.3%	>57	15.8µM*
COc1ccc(OCCSc2nnc(-c3ccccc3)n2N)cc1	-1.5%	-1.8%	-1.7%	-2.1%	>57	12.6µM*
NC(N)=Nc1ccc(-c2ccc(N=C(N)N)cc2)cc1	3.8%[11.4 µM]	8.1%[11.5 µM]	-7.6%[11.4 µM]	1.4%[11.4 µM]	/	2.8%[11.4 µM]
Cc1cc(C(=O)CSc2nnc(-c3cccs3)o2)c(C)n1-c1ccccc1	12.4%	10.4%	-4.8%	-11.3%	>11.4	20µM*
O=C(Nc1ccc2nn(-c3ccccc3)nc2c1)c1ccc2c(c1)OCCO2	269.0%	15.8µM*	-2.5%	-24.1%	/	-8.0%
O=C1C(SCCO)=C(SCCO)C(=O)c2ccccc21	5.01µM*!	15.8µM*	31.6µM*!	-1.2%	/	-17.9%[25.6 µM]
COc1ccccc1CNc1cc(-c2ccoc2)ncn1	2.9%	-13.7%	2.1%	0.4%[2.29 µM]	/	26.0%
COc1ccc2[nH]c(=O)c(CN(Cc3ccccc3OC)Cc3nnnn3CC3CCCO3)cc2c1 (configuration not stated)	96.5%	7.7%	-0.7%	-4.1%	>57	20µM*
CCOc1ccc2[nH]c(=O)c(CN(Cc3nnnn3Cc3ccco3)C3CCCCC3)cc2c1	-2.4%	6.2%	-13.6%	-1.9%	>57	3.16µM*
CCOc1ccccc1NC(=O)c1ccccc1-c1nc(-c2ccccc2OC)no1	31.4%	-6.4%	-11.3%	25.1µM*	/	-8.4%
Cc1ccc(C2C(C#N)=C(N)Oc3c2oc(CO)cc3=O)o1 (configuration not stated)	11.7%	-29.1%	-14.9%	-2.6%	>57	-15.7%
CCOC(=O)C1=C(C)N=c2s/c(=C\c3cccn3C)c(=O)n2C1c1cccc(OC)c1OC (configuration not stated)	29.3%	-23.2%	0.4%	0.4%	/	-10.0%
COc1ccc(-n2c(C)c(C(C)=O)c(C(C)=O)c2C)cc1OC	-28.4%	31.6µM*	-5.3%	-2.2%	/	-13.3%
OCc1nc2ccccc2n1CC(O)Cn1ccc2ccccc21 (configuration not stated)	-28.7%	15.8µM*	-0.5%	-0.2%	>57	-2.1%
COC(=O)c1[nH]c2ccc(C)cc2c1NC(=O)CN1CCN(Cc2ccccc2)CC1	/	?	-1.8%	-6.2%	>11.4	-4.7%
CCN1C(=O)[C@H]2[C@H]3[C@H](O)[C@H](O)C/C(=N/OCC(C)C)[C@@H]3CC[C@@H]2C1=O	/	7.2%[11.5 µM]	/	-2.2%[11.4 µM]	/	-0.9%[11.4 µM]
Cc1ccc(NC(=O)c2ccco2)cc1C	-5.3%	-5.2%	-2.5%	15.8µM*	/	0.2%
C/C(N)=C(/C#N)C(=O)CSc1nnc(Nc2cccc(C)c2C)s1	-3.7%	13.4%	-2.0%	-3.4%	i	-17.2%
Cc1ccc2cc3cc(C(=O)N4CCCCC4C)oc3nc2c1 (configuration not stated)	8.6%	2.1%	-5.9%	12.6µM*	?	-0.3%
Cc1cc(C)c2c(c1)-c1c(ssc1=S)C(C)(C)N2C(=O)CSc1nncn1C	2µM*	-20.4%	-2.4%[11.4 µM]	-2.2%	/	?
SMILES	Tau fil binding	ERK AVP block	Pol III holo inh	Luciferase inh	PK Bst	15-hLO inh
CCOC(=O)c1cccc(Nc2nc(C)cc(C)n2)c1	-2.3%	-0.6%	-10.3%	3.7%	>57	4.4%
Cc1ccccc1-c1cc(-c2ccccc2O)n[nH]1	?	-18.7%	3.5%	?	i	15.8µM*
Cc1nc(NCc2ccccn2)c2ccccc2n1	24.8%	17.8%	-3.6%	-4.6%	>57	2.2%
CO/N=C(\C)CCN1CCCc2nc(C)c(C)cc21	/	37.4%[11.5 µM]	/	0.7%[11.4 µM]	/	-11.3%[11.4 µM]
C[C@@]12CCC(O)C[C@H]1CCc1ccccc12 (some centres not stated)	/	0.0%	/	/	/	-5.2%
Cc1noc(C)c1-c1ccc2ncnc(NCc3cccnc3)c2c1	-3.5%	-1.3%	-5.9%	1.5%[2.29 µM]	/	10.2%
COC(=O)[C@@]1(Cc2ccc(OC)cc2)[C@H]2c3cc(C(=O)N(C)C)n(Cc4ccc(C)c(F)c4F)c3C[C@H]2CN1C(=O)c1ccccc1	14.5%	12.0%	-3.6%	/	/	/
O=C(Oc1cccc2cccnc12)c1ccc2c(c1)OCCO2	-14.8%	-5.1%	-0.9%	1.9%	10.5*	-14.4%
N#CCCn1c(=O)c(-c2cccs2)nc2cnc(N3CCOCC3)nc21	i	?	-9.0%	-0.4%[11.4 µM]	/	-16.4%
C=Cc1c(C)c2cc3[nH]c(cc4nc(cc5nc(cc1[nH]2)C(C)=C5CCC(=O)O)C(CCC(=O)O)=C4C)c(C)c3C=C	5.01µM*	407.7%	-16.6%	-19.3%	/	?
N#Cc1ccsc1NC(=O)CSc1ncnc2ccccc12	20µM*	-6.0%	-0.1%	2.0%	>57	-3.0%
NC(=O)CCCCC(N)=O	-0.3%	1.0%	-2.9%	/	/	4.6%
C=CCn1c(N)c(-c2nc3ccccc3n2C)sc1=S	15.8µM*	?	-5.4%	-1.3%	>57	-7.6%
COC(=O)C1=C(C)NC(C)=C(C(=O)OC)C1c1ccc(N(C)C)cc1	-14.2%	-7.1%	-3.9%	2.0%	>57	-10.9%
COc1ccc(-c2nc3cnc(N4CCOCC4)nc3n(CCc3ccccc3)c2=O)cc1	87.1%	17.3%	-7.8%	-0.5%[11.4 µM]	/	?
CC1=C(/C=C/C(C)=C/C=C/C(C)=C/C=O)C(C)(C)CCC1	5.01µM*	7.4%	0.2%	/	/	?
CC(C)CC(=O)Nc1ccc2oc(-c3cccnc3)nc2c1	12.2%[11.4 µM]	-20.4%	-2.0%[11.4 µM]	12.6µM*	/	4.9%[11.4 µM]
CCCn1c(-c2ccc(F)cc2)nc2c(N3CCN(C)CC3)nc(C)nc21	24.1%	-6.7%	-5.2%	/	/	20µM*
CCOc1ccc2[nH]c(=O)c(CN(Cc3ccco3)Cc3nnnn3Cc3ccccc3)cc2c1	24.5%	-20.3%	-2.3%	-1.1%	>57	-3.5%
Cc1cccc(N(CC(=O)NCc2ccccc2)C(=O)Cn2nnc(-c3ccc(C)o3)n2)c1	194.7%	1.9%	-3.2%	1.0%	>57	-4.6%
CC(=O)OC[C@@H]1O[C@H](CCON=C(C)C)C=C[C@@H]1OC(C)=O	/	-9.4%[11.5 µM]	/	-0.3%[11.4 µM]	/	6.2%[11.4 µM]
